# Measured values published in PubChem BioAssay AID1053188 (Broad Institute, 2014).
# Where “and” joins values, the source holds several entries; their conditions need not be identical. Equal values may be shown once. The whole screen tested about 83,000 compounds, of which about 780 (0.94%) were called active.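 Rule for the calls: active = mean inhibition of at least 50% with a set share of replicates also reaching that level; inconclusive = no clear call, values can overlap the other calls; inactive = the rest.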 Only a selection was taken, and actives are over-represented in it overall. Where a structure was tested more than once in an assay, its records may differ in their call.
# Assay: inhibitors of CD40-induced NF-kB signaling, primary screen, BL2 cells, luciferase reporter, single point (AID 1053188);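 note: 0% = neutral control wells and 100% = IKK inhibitor VII at 50 µM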
# Details: CD40L-induced, 4 h, stronger effect = higher value; at 10 µM unless noted
row,Structure (SMILES),inhibition
1,O=C(C1CCOCC1)N1CC(=O)N2[C@H](CO)[C@@H](c3ccc(C#CC4CCCC4)cc3)[C@H]2C1,-2.24% (inactive)
2,O=C(COC(=O)c1ccccc1)c1ccc2c(c1)OCCO2,101% (active)
3,CC(C)c1nc(-c2ccccn2)no1,-17.2% (inactive)
4,N#C[C@H]1[C@H](c2ccc(C#Cc3ccc(F)cc3)cc2)[C@@H](CO)N1C(=O)C1CCCC1,58.9% (active)
5,CCC1CCC2(CC1)NC(=O)N(CC(=O)Nc1ccc(OC)cc1)C2=O (centres undefined),-0.377% (inactive)
6,Cc1cc(C(=O)OC(C)C(=O)NC2CCCCC2C)c(C)o1 (centres undefined),16.2% (inactive)
7,COc1ccccc1C(=O)NC(CCSC)C(=O)NNC(=O)c1ccccc1C (centres undefined),0.904% (inactive)
8,N#C[C@@H]1[C@H](c2ccc(C#Cc3ccccc3F)cc2)[C@H](CO)N1C(=O)C1CCCCC1,6.32% (inactive)
9,O=C(OCC(=O)N1CCCC1=O)c1cc(S(=O)(=O)N2CCOCC2)ccc1Cl,17.8% (inactive)
10,O=C(Nc1ccc2c(c1)OCCO2)C1CCCC1,97.3% (active)
11,CCCCC(=O)Nc1ccc2c(c1)OCCO2,-54.6% (inactive)
12,Cc1ccc(S(=O)(=O)N2CCN(C(=O)Cc3sc(C)nc3-c3ccc(F)cc3)CC2)c(C)c1,-8.23% (inactive)
13,O=C1C(Cl)=C(Oc2ccccc2)C(=O)c2ccccc21,100% (active)
14,Cc1cc([N+](=O)[O-])nn1CC(=O)Nc1ccc(Cc2ccncc2)cc1,-4.38% (inactive)
15,CCOc1cc(C(=O)N(Cc2ccccc2)c2ccc(C)cc2)ccc1OCC(=O)N1CCOCC1,-0.92% (inactive)
16,O=C(Nc1ccccn1)C1CCN(S(=O)(=O)c2ccc3c(c2)OCCO3)CC1,-48.7% (inactive)
17,CC(C)N(Cc1nnc(-c2ccc(Cl)cc2)o1)C(=O)C1=COCCO1,3.68% (inactive)
18,O=C(COC(=O)c1ccccn1)NNC(=O)c1ccc([N+](=O)[O-])cc1,0.903% (inactive)
19,O=C(NCCCN1CCCC1=O)c1ccc(S(=O)(=O)Nc2ccccc2)cc1,4.15% (inactive)
20,O=C(Cc1ccc(Cl)cc1)c1ccccc1,-54.5% (inactive)
21,CSc1ncccc1C(=O)NC1CCCCCC1,3.02% (inactive)
22,CC(=O)c1c(C)[nH]c(C(=O)OCC(=O)Nc2c(C)n(C)n(-c3ccccc3)c2=O)c1C,6.04% (inactive)
23,O=C(O)C(c1cccs1)C1(O)CCCCC1 (centres undefined),6.28% (inactive)
24,CC[C@H]1CN2CCc3cc(OC)c(OC)cc3[C@@H]2C[C@@H]1C[C@H]1NCCc2cc(OC)c(OC)cc21,89.6% (active)
25,Cc1nnc2sc(-c3ccco3)nn12,4.37% (inactive)
26,Cn1cnc(S(=O)(=O)N2C[C@@H]3N[C@H](C2)C3c2ccc(-c3ccccc3F)cc2)c1 (some centres undefined),52.9% [at 25 µM] (active) and 10.8% [at 25 µM] (inactive)
27,CS(=O)(=O)N1C[C@@H]2C(c3ccccc3)[C@H](C1)N2CC(F)(F)F (some centres undefined),8.84% (inactive) and 23.5% (inactive)

row,Structure (SMILES),inhibition
1,Fc1ccccc1COc1ccccc1CNCc1ccncc1,0.766% (inactive)
2,Cc1cccc(-c2ccc(C3[C@@H]4CN(C(=O)Nc5ccc(C(F)(F)F)cc5)C[C@H]3N4)cc2)c1 (some centres undefined),55.5% (active)
3,CN1CCC(N(C)C(=O)c2ccc(Cl)c(S(=O)(=O)Nc3ccc(Cl)cc3)c2)CC1,-2.41% (inactive)
4,O=C(Nc1ncccc1O)c1ccc(S(=O)(=O)N2CCCC2)cc1,-13.1% (inactive)
5,O=C(COC(=O)c1ccc(Oc2ccccc2)cc1)Nc1nnc(-c2ccccc2)o1,-10.4% (inactive)
6,Cc1ccsc1C(=O)OCC(=O)c1cc2ccccc2o1,-95.3% (inactive)
7,COc1ccc(CCNC(=O)CN(c2ccccc2)S(=O)(=O)c2ccccc2)cc1,11.3% (inactive)
8,Cc1cccc(-n2c(=O)c3c(C)c(C)sc3n(CC(N)=O)c2=O)c1,0.549% (inactive)
9,Cn1cnc(S(=O)(=O)N2C[C@@H]3N[C@H](C2)C3c2ccc(/C=C/c3ccccc3)cc2)c1 (some centres undefined),-5.55% (inactive) and 3.57% (inactive)
10,COc1ccc2c(c1)c(=Cc1ccc(N(C)C)cc1)c1cc(-c3ccccc3)[n+](C)n12,104% (active)
11,Cc1ccc2c(c1)c1ncn(CCC3=CCCCC3)c(=O)c1n2C,-13.8% (inactive)
12,N#C[C@H]1[C@@H](c2ccc(C#CC3CCCC3)cc2)[C@H](CO)N1C(=O)Nc1ccc(F)cc1,12% (inactive)
13,O=C(NNC(=O)C1CCN(c2ncccn2)CC1)c1ccccc1,16.9% (inactive)
14,CS(=O)(=O)N1CCN(CC(=O)NC2CCCC2)CC1,4.72% (inactive)
15,CN(CCOc1ccccc1)C(=O)c1cc(-c2ccco2)nc2ccccc12,9.58% (inactive)
16,Cc1cnc(NC(=O)c2ccccn2)s1,48.8% (active)
17,COC(=O)CCNc1ccc2c(c1)OCCO2,49.8% (active)
18,O=C(CCCCCCCC(=O)N1CCCCC1)N1CCCCC1,-9.37% (inactive)
19,Cc1cccc(-c2ccccc2[C@@H]2[C@H](C#N)N(c3ncc(-c4ccccc4)s3)[C@H]2CO)c1,-6.41% [at 25 µM] (inactive)
20,CN(CC(=O)Nc1ccc(OC(F)(F)F)cc1)C(=O)C1CCC1,-5.45% (inactive)
21,CCCn1c(N)c(C(=O)CSc2nc3ccccc3c(=O)n2-c2ccc(OC)cc2)c(=O)[nH]c1=O,-0.2% (inactive)
22,N#C[C@H]1N[C@H](CO)[C@@H]1c1ccc(C#Cc2ccccc2F)cc1,-56.4% [at 25 µM] (inactive)
23,O=C(Nc1nnc(C2CC2)s1)c1ccccn1,12.5% (inactive)
24,COc1ccc(NC(=O)Nc2ccc3c(c2)C(=O)N([C@@H](C)CO)C[C@H](C)[C@H](CN(C)Cc2ccc(C(F)(F)F)cc2)OCCCC[C@H](C)O3)cc1,8.72% (inactive)
25,CCOC(=O)C1(Cc2cccc(OC)c2)CCN(Cc2csc(C(C)=O)c2)CC1,21.6% (inactive)
26,CC(=O)Nc1ccc(-c2csc(NC(=O)Nc3ccccc3)n2)cc1,-27.4% (inactive)
27,Cc1ccc(S(=O)(=O)Nc2ccc3c(c2)C(=O)N([C@@H](C)CO)C[C@@H](C)[C@H](CN(C)C(=O)Nc2cccc4ccccc24)OCCCC[C@H](C)O3)cc1,9.18% (inactive)

row,Structure (SMILES),inhibition
1,C[C@@H]1CC=CC[C@@H](c2ccccc2)NC(=O)[C@H](C)N(C)C(=O)c2ccccc2O1 (mixture of isomers),8.95% [at 25 µM] (inactive)
2,Cc1ccc(S(=O)(=O)NCCC(=O)NNC(=O)C2COc3ccccc3O2)cc1 (centres undefined),-6.13% (inactive)
3,O=[N+]([O-])c1cccc(C2=NCCS2)c1,9.1% (inactive)
4,CN(Cc1ccc2nsnc2c1)Cc1nc(Cc2cccc(F)c2)no1,3.82% (inactive)
5,CCOC(=O)c1ccc[n+](CC(=O)Nc2ccccc2OC(F)F)c1,-5.94% (inactive)
6,Cn1cnc(S(=O)(=O)N2CCCCN3[C@@H](CO)[C@@H](c4ccc(C#CC5CCCC5)cc4)[C@@H]3C2)c1,2.82% [at 25 µM] (inactive)
7,c1ccc(C(=NNc2nc3ccccc3s2)c2ccccn2)cc1,72.5% (active)
8,CCNC(=O)C1(C)CCCN1C(=O)c1ccc(N(C)C)cc1 (centres undefined),-1.06% (inactive)
9,CC(C)NC(=O)N(C)C[C@H]1Oc2ccc(NS(C)(=O)=O)cc2C(=O)N(C)C[C@@H]1C,0.384% (inactive)
10,CCOC(=O)C(CC)/C(C)=N\NC(=O)c1cccc(C)c1 (centres undefined),-2.97% (inactive)
11,C[C@@H]1CC=CC[C@H](c2ccc(F)cc2)NC(=O)[C@@H](Cc2ccccc2)N(C)C(=O)c2ccccc2O1 (mixture of isomers),53.9% [at 25 µM] (active)
12,CC(OC(=O)CNC(=O)c1ccc(Cl)c([N+](=O)[O-])c1)C(=O)NCc1ccco1 (centres undefined),21.2% (inactive)
13,COc1ccccc1C(=O)NC(CCSC)C(=O)N1CCN(C(C)=O)CC1 (centres undefined),7.42% (inactive)
14,O=C(CSc1ccccc1)Nc1cccc(S(=O)(=O)N2CCCCC2)c1,-2.87% (inactive)
15,CC1CCCC(NC(=O)c2cc(S(=O)(=O)N3CCCCC3)ccc2Cl)C1C (centres undefined),6.89% (inactive)
16,O=C(CSc1nnc(-c2ccc([N+](=O)[O-])cc2)o1)Nc1ccccn1,-47.6% (inactive)
17,N#C[C@@H]1[C@H](c2ccc(C#Cc3cccc(F)c3)cc2)[C@@H](CO)N1C(=O)C1CCCC1,60.3% (active)
18,O=C1COc2c1ccc(O)c2O,12.2% (inactive)
19,c1ccc(CNCc2ccc(CNCc3ccccc3)cc2)cc1,-8.05% (inactive)
20,CCC(=O)N1CC2(CCN(Cc3ccc(Cl)cc3)CC2)c2c(n(C)c3cc(OC)ccc23)[C@@H]1CO,4.53% [at 25 µM] (inactive)
21,O=C(COc1ccccc1)Nc1ccc(C(=O)N2CCCC2)cc1,-10.1% (inactive)
22,COc1ccccc1C(=O)NC(=O)COC(=O)C1CC1,-63% (inactive)
23,C/C=C/c1cnc2c(c1)C(=O)N([C@@H](C)CO)C[C@@H](C)[C@@H](CN(C)C(=O)C1CCOCC1)O2,-23% [at 25 µM] (inactive)
24,O=C(Nc1ccc(N2CCOCC2)cc1)c1cccc(S(=O)(=O)N2CCOCC2)c1,14.5% (inactive)
25,Cc1cc(C(=O)COC(=O)C2CC2)c(C)n1-c1ccc(F)cc1,79.9% (active)
